KCNQ2 inh = KCNQ2 (rat) channel inhibition; AID 2156; CHO-K1 KCNQ2, FluxOR thallium flux, 20 min; active compounds read low; O88943; B-score at 10 µM; hit rate 1.1% among 310,000;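 active = fluorescence ratio B-score at most minus 3 library SDs, with starting brightness B-score within 2 library SDs, cut at about -5.5 in these data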
KCNQ2 pot = KCNQ2 (rat) channel potentiation. B-score at 10 µM. O88943. AID 2239. hit rate 0.54% among 310,000. CHO-K1 KCNQ2, FluxOR thallium flux fluorescence; active compounds read high;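 active = fluorescence ratio B-score at least 3 SD of library B-scores, with initial fluorescence B-score within 3 of them, cut at about 5.3 in these data; same plate scores as AID 2156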;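 note: B-score of peak minus minimum over baseline fluorescence ratio after K+ and Tl+ stimulus; positive B-score means potentiation of KCNQ2 with more thallium influx and brighter signal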
Numbers without * were called inactive; i = inactive; · = no result given. This is a sample that favours compounds with a hit; in the whole collection about 1.6% have one here.

SMILES	KCNQ2 inh	KCNQ2 pot
CCOc1cccc(N(C(=O)CCC(=O)Nc2cc(C)on2)C(C(=O)NC(C)(C)C)c2ccc(OC)cc2)c1 (stereo not drawn)	i	·
Cc1noc(C)c1CSCC(=O)N(C)CC(=O)Nc1ccc(Cl)cc1	i	0.17
CN=C(Nc1ccc(C(=O)OC)s1)c1ccc(Cl)cc1	i	0.27
Cc1nn(CC(=O)c2ccccc2)c(=O)c2nn(-c3ccccc3F)c(C)c12	i	·
O=c1[nH]c(-c2ccccc2)ncc1Oc1ccccc1	i	·
O=C1c2ccccc2C(=O)C12OC(c1ccccc1)C1(C(=O)c3ccccc3C1=O)C2c1ccc([N+](=O)[O-])cc1 (stereo not drawn)	-7.9*	-7.9
O=C(Nn1c(SCc2ccccc2F)nc2ccsc2c1=O)c1ccccc1	-6.4*	-6.4
Cc1c(C)n(Cc2ccc(F)cc2)c2ccc(C(=O)N3CCN(c4ccccn4)CC3)cc12	i	·
O=C(CSCc1c(F)cccc1Cl)NCCSCc1ccco1	i	·
O=C(COc1ccc(Br)cc1)NCCNC(=O)c1ccncc1	i	0.08
c1nc2n(n1)C1=C(CCCC1)C1(CCCCC1)N2	i	·
CC1CCCC(C)N1C(=O)COC(=O)Cc1ccc(Cl)cc1 (stereo not drawn)	i	·
CC1=NN(C(=O)c2cc(C)nn2C)C(O)(C(F)(F)F)C1 (stereo not drawn)	i	6*
Cc1sc(NC(=O)c2ccco2)c(C(=O)c2ccc(Cl)cc2)c1C	i	·
COc1ccc(CN(C(=O)CSc2nnc(-c3c[nH]c4ccccc34)o2)c2ccc(F)cc2)cc1OC	-7*	-7
CCN(CC(=O)Nc1ccccc1OC)C(=O)c1cc(-c2ccccc2)nn1-c1ccccc1	i	·
O=C(CCc1ccccc1)c1ccc2c(c1)OCCCO2	i	·
COc1ccc(C(=O)Cn2c(Cl)nc3c2c(=O)n(C)c(=O)n3C)cc1	i	0.77
COc1cccc(C(=O)NCC(c2ccco2)N2CCc3ccccc3C2)c1 (stereo not drawn)	i	·
CN(Cc1ccccc1)C(=O)COC(=O)c1ccccc1NS(=O)(=O)c1cccc(N)c1	i	·
O=C(C1COc2ccccc2O1)N1CCN(c2nc3c(F)cc(F)cc3s2)CC1 (stereo not drawn)	i	·
Cc1ccc(C(=O)N/N=c2\sc3ccccc3n2C)cc1	i	12*
COc1ccc(NC(=O)CSCC(=O)Nc2cc(Cl)ccc2N2CCOCC2)cc1	i	4.7
O=S(=O)(c1ccccc1Cl)N1CCCC1c1nc(-c2cccc(Cl)c2)no1 (stereo not drawn)	-6.3*	-6.3
COc1ccc(CC(=O)NNC(=O)COc2ccc(Br)cc2C)cc1OC	i	·
SMILES	KCNQ2 inh	KCNQ2 pot
CCOc1ccc(C(=O)Nc2ccc3c(c2)OCCO3)cc1	i	1.5
CC(C)CC(=O)NC(=S)Nc1cc(C(F)(F)F)ccc1N1CCOCC1	i	·
CC1=C(C)C(=O)C(CCCCC#CCCCC#CCO)=C(C)C1=O	-6.8*	-6.8
O=C(CCN1CCN(C(=O)c2ccccc2)CC1)c1ccc(Br)cc1	-9*	-9
Clc1ccc(CSc2nnc(CNc3cccc(Cl)c3)o2)cc1	-5.7*	-5.7
O=C(CN1CCN(Cc2ccccc2Cl)CC1)N/N=C/c1ccccn1	i	·
COC(=O)c1ccc(N=Cc2c(C(F)(F)F)[nH][nH]c2=O)cc1	i	·
CCOc1cc(N2CCOCC2)c(OCC)cc1NC(=O)CN1CCC(Cc2ccccc2)CC1	i	6.1*
Cc1cccc(C)c1NC(=O)CCc1nnc2ccc(N3CCCC3)nn12	i	1.6
CC(C)n1c(SCC(=O)NC2CC2)nnc1-c1ccco1	i	0.91
CC(C)C1OC2c3cccc4cccc(c34)C2N1c1ccccc1 (stereo not drawn)	-5.7*	-5.7
CC(=O)Nc1ccccc1C(=O)C(=O)Nc1cccc(C(=O)N2CC(C)CC(C)C2)c1 (stereo not drawn)	i	1.3
S=C(Nc1ccccc1Cl)N1CCCC(c2ccccc2)=N1	-6.5*	-6.5
Cc1ccc(-n2nc3c(c2NC(=O)c2c(-c4ccccc4Cl)noc2C)CSC3)cc1	-7.4*	-7.4
O=C(NCc1cccnc1)c1cc2nc(-c3ccc4c(c3)OCO4)cc(C(F)(F)F)n2n1	i	0.51
N#CC1=C(SCC(=O)c2ccccc2)NC2=C(C(=O)CCC2)C1c1ccco1 (stereo not drawn)	i	1.6
CCN(C(=O)COC(=O)c1c(C)c(-c2ccccc2)nc2ccccc12)C1CCS(=O)(=O)C1 (stereo not drawn)	i	1.1
CC(SC1=Nc2ccccc2C2CC=NN12)C(=O)NC1(C#N)CCCCC1 (stereo not drawn)	-8.7*	-8.7
COc1ccccc1CCn1cnc2c3cc(C)ccc3n(C)c2c1=O	-7.4*	-7.4
CC(C)COc1ccc(C(=O)Nc2scc(-c3ccc(Cl)cc3Cl)c2C(N)=O)cc1	-7.1*	-7.1
COc1ccc(CCNC(=O)c2ccc(NS(=O)(=O)c3ccc4[nH]c(=O)[nH]c4c3)cc2)cc1	i	·
S=C1NC[C@H](c2ccccc2)N1CCCCC1CCCCC1	i	0.4
NC(=O)C1CCN(CC(=O)NC2CCCc3ccccc32)CC1 (stereo not drawn)	i	1.5
Nc1nnc(SCC(=O)c2ccccc2)s1	i	0.86
O=C(CCN1CCc2ccccc2CC1)c1ccc2c(c1)OCCO2	-5.8*	-5.8
SMILES	KCNQ2 inh	KCNQ2 pot
CCCCC(CC)CNC(=O)C(=O)c1ccccc1NC(C)=O (stereo not drawn)	i	0.97
O=C(CCC(=O)N1CCCCC1)Nc1ccc(Cl)c(Cl)c1	i	·
CSCCC(NC(=O)COc1ccccc1)C(=O)N1CCN(c2ccccc2O)CC1 (stereo not drawn)	-6.2*	-6.2
O=C(Nc1cccc2c1CCCC2)c1ccccc1Br	i	·
O=C(/C=C/c1ccccc1[N+](=O)[O-])c1ccccc1Br	i	·
COc1ccc(-c2csc(N(Cc3ccco3)C(=O)c3cccs3)n2)cc1	-6*	-6
O=C(NCc1ccccc1)C(c1ccncc1)N(C(=O)c1csnn1)c1cccc(F)c1 (stereo not drawn)	i	·
Cc1cccc(NC(=O)N2CCCC(CNC(=O)c3ccccc3Cl)C2)c1C (stereo not drawn)	-8.2*	-8.2
CC(C)[C@H](NC(=O)c1ccccc1)C(=O)OCC(=O)N1CCCc2ccccc21	i	·
COc1cccc(CN(C)C(=O)c2cc(COc3ccc4ncccc4c3)on2)c1	-7.5*	-7.5
Oc1c(CN2CCCCC2)cc(Br)c2cccnc12	i	8.4*
COC(=O)C(CC(=O)c1ccc(Br)cc1)n1ccnc1 (stereo not drawn)	-6.2*	-6.2
O=C(NCC1CCN(Cc2ccc(Cl)cc2)CC1)C1CCCN(c2ncnc3c2nc2n3CCCCC2)C1 (stereo not drawn)	-6.6*	-6.6
C/C(=N/NC(=O)c1sc(=S)n(C)c1C)c1ccccc1	i	·
Cc1ccc(C2NC(=O)CCC2[N+](=O)[O-])cc1 (stereo not drawn)	i	0.42
O=C(NCC(c1ccco1)N1CCc2ccccc2C1)c1cccc([N+](=O)[O-])c1 (stereo not drawn)	i	·
Cc1cc2ccccn2c1C(=S)NC(=O)c1ccccc1	i	19*
C/C(=N\NC(=O)Cn1cc([N+](=O)[O-])cn1)c1ccc(O)cc1	i	0.18
O=[N+]([O-])c1cccc(CSC2=NCCN2S(=O)(=O)c2ccccc2)c1	i	·
CCCCS(=O)CC(COc1ccc(Cl)cc1)OC(=O)c1ccccc1 (stereo not drawn)	-5.8*	-5.8
O=c1[nH]cnc2scc(-c3ccccc3)c12	i	·
O=C1c2cccc(Cl)c2C(=O)c2c1cccc2N1CCCC1	i	·

Screening data (PubChem BioAssay)
